# Reference: the supplement of paper PMC8728848
# About 410 targets per protein were measured; listed, in parts, are those with the strongest signals and a random draw of the rest.
# B1: Protein L(B1-B4) (Finegoldia magna), Q51912 (protein)
# chain: KEETPETPETDSEEEVTIKANLIFANGSTQTAEFKGTFEKATSEAYAYADTLKKDNGEYTVDVADKGYTLNIKFAGKEKTPEEPKEEVTIKANLIYADGKTQTAEFKGTFEEATAEAYRYADALKKDNGEYTVDVADKGYTLNIKFAGKEKTPEEPKEEVTIKANLIYADGKTQTAEFKGTFEEATAEAYRYADLLAKENGKYTVDVADKGYTLNIKFAGKEKTPEEPKEEVTIKANLIYADGKTQTAEFKGTFAEATAEAYRYADLLAKENGKYTADLEDGGYTINIRFAG
# Experiments:
# Assay in all cases: glycan array binding signal (z-score within array); higher = stronger binding
# Conditions in all cases: glycan notation: IUPAC condensed, linker removed
# [1] = target: Fuc(a1-2)Gal(b1-3)GlcNAc(b1-3)[Fuc(a1-2)Gal(b1-3)GlcNAc(b1-6)]GalNAc
# In short: (§1)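 Glycan array data were curated from 3228 arrays in the Consortium for Functional Glycomics database and kept only where the protein sequence was available. Glycan names were converted to IUPAC-condensed notation, and columns mapping to the same glycan were averaged. The binding signal is a within-array Z-score, averaged across arrays of the same protein sequence at different concentrations or buffers and across linkers. Negative Z-scores can be read as non-binding.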
# [2] = target: Fuc(a1-2)Gal(b1-3)[Fuc(a1-4)]GlcNAc(b1-3)[Gal(b1-4)GlcNAc(b1-6)]Gal(b1-4)Glc
# In short: as §1
# [3] = target: Fuc(a1-2)Gal(b1-4)Fuc(a1-3)]GlcNAc(b1-2)Man(a1-3)[Fuc(a1-2)Gal(b1-4)[Fuc(a1-3)]GlcNAc(b1-2)Man(a1-6)]Man(b1-4)GlcNAc(b1-4)GlcNAc
# In short: as §1
# [4] = target: Fuc(a1-2)Gal(b1-4)[Fuc(a1-3)]GlcNAc
# In short: as §1
# [5] = target: Fuc(a1-2)Gal(b1-4)[Fuc(a1-3)]GlcNAc(b1-3)Gal(b1-4)[Fuc(a1-3)]GlcNAc(b1-3)Gal(b1-4)[Fuc(a1-3)]GlcNAc
# In short: as §1
# [6] = target: Fuc(a1-2)[Gal(a1-3)]Gal(b1-3)GlcNAc(b1-2)Man(a1-3)[Fuc(a1-2)[Gal(a1-3)]Gal(b1-3)GlcNAc(b1-2)Man(a1-6)]Man(b1-4)GlcNAc(b1-4)[Fuc(a1-6)]GlcNAc
# In short: as §1
# [7] = target: Fuc(a1-2)[Gal(a1-3)]Gal(b1-4)Glc
# In short: as §1
# [8] = target: Fuc(a1-2)[Gal(a1-3)]Gal(b1-4)GlcNAc(b1-3)GalNAc
# In short: as §1
# [9] = target: Fuc(a1-2)[Gal(a1-3)]Gal(b1-4)GlcNAc(b1-6)GalNAc
# In short: as §1
# [10] = target: Fuc(a1-2)[GalNAc(a1-3)]Gal(b1-4)GlcNAc(b1-2)Man(a1-3)[Fuc(a1-2)[GalNAc(a1-3)]Gal(b1-4)GlcNAc(b1-2)Man(a1-6)]Man(b1-4)GlcNAc(b1-4)[Fuc(a1-6)]GlcNAc
# In short: as §1
# [11] = target: Gal(b1-3)GlcNAc(b1-2)[Gal(b1-3)GlcNAc(b1-6)]Man(a1-6)[Gal(b1-3)GlcNAc(b1-2)Man(a1-3)]Man(b1-4)GlcNAc(b1-4)GlcNAc
# In short: as §1
# [12] = target: Gal(b1-3)GlcNAc(b1-3)Gal(b1-4)GlcNAc(b1-6)[Gal(b1-3)GlcNAc(b1-3)]Gal(b1-4)Glc
# In short: as §1
# [13] = target: Gal(b1-3)[Fuc(a1-4)]GlcNAc(b1-2)Man
# In short: as §1
# [14] = target: Gal(b1-4)GlcNAc(b1-2)[Gal(b1-4)GlcNAc(b1-6)]Man(a1-6)[Gal(b1-4)GlcNAc(b1-2)Man(a1-3)]Man(b1-4)GlcNAc(b1-4)[Fuc(a1-6)]GlcNAc
# In short: as §1
# [15] = target: Gal(b1-4)GlcNAc(b1-3)Gal(b1-4)GlcNAc(b1-2)Man(a1-3)[Gal(b1-4)GlcNAc(b1-3)Gal(b1-4)GlcNAc(b1-2)Man(a1-6)]Man(b1-4)GlcNAc(b1-4)[Fuc(a1-6)]GlcNAc
# In short: as §1
# [16] = target: Gal(b1-4)GlcNAc(b1-3)Gal(b1-4)GlcNAc(b1-3)Gal(b1-4)GlcNAc(b1-3)Gal(b1-4)GlcNAc(b1-2)Man(a1-3)[Gal(b1-4)GlcNAc(b1-3)Gal(b1-4)GlcNAc(b1-3)Gal(b1-4)GlcNAc(b1-3)Gal(b1-4)GlcNAc(b1-2)Man(a1-6)]Man(b1-4)GlcNAc(b1-4)GlcNAc
# In short: as §1
# [17] = target: Gal(b1-4)GlcNAc(b1-3)Gal(b1-4)GlcNAc(b1-3)Gal(b1-4)GlcNAc(b1-3)Gal(b1-4)GlcNAc(b1-3)Gal(b1-4)GlcNAc(b1-2)Man(a1-3)[Gal(b1-4)GlcNAc(b1-3)Gal(b1-4)GlcNAc(b1-3)Gal(b1-4)GlcNAc(b1-3)Gal(b1-4)GlcNAc(b1-3)Gal(b1-4)GlcNAc(b1-2)Man(a1-6)]Man(b1-4)GlcNAc(b1-4)GlcNAc
# In short: as §1
# [18] = target: Gal(b1-4)GlcNAc(b1-3)Gal(b1-4)GlcNAc(b1-3)[Gal(b1-4)GlcNAc(b1-3)Gal(b1-4)GlcNAc(b1-6)]GalNAc
# In short: as §1
# [19] = target: Gal3S(b1-3)GlcNAc
# In short: as §1
# [20] = target: Gal3S(b1-4)[Fuc(a1-3)]Glc6S
# In short: as §1
# [21] = target: GalNAc(b1-4)GlcNAc(b1-2)Man(a1-3)[GalNAc(b1-4)GlcNAc(b1-2)Man(a1-6)]Man(b1-4)GlcNAc(b1-4)GlcNAc
# In short: as §1
# [22] = target: GlcA(b1-3)GlcNAc
# In short: as §1
# [23] = target: GlcNAc(b1-3)Gal(b1-4)GlcNAc(b1-3)Gal(b1-4)GlcNAc(b1-2)Man(a1-3)[GlcNAc(b1-3)Gal(b1-4)GlcNAc(b1-3)Gal(b1-4)GlcNAc(b1-2)Man(a1-6)]Man(b1-4)GlcNAc(b1-4)[Fuc(a1-6)]GlcNAc
# In short: as §1
# [24] = target: GlcNAc(b1-3)Gal(b1-4)GlcNAc(b1-3)Gal(b1-4)GlcNAc(b1-3)Gal(b1-4)GlcNAc(b1-2)Man(a1-3)[GlcNAc(b1-3)Gal(b1-4)GlcNAc(b1-3)Gal(b1-4)GlcNAc(b1-3)Gal(b1-4)GlcNAc(b1-2)Man(a1-6)]Man(b1-4)GlcNAc(b1-4)GlcNAc
# In short: as §1
# [25] = target: GlcNAc6S(b1-3)Gal(b1-4)GlcNAc
# In short: as §1
# [26] = target: Man(a1-3)[Man(a1-6)]Man(a1-6)[Man(a1-2)Man(a1-3)]Man(b1-4)GlcNAc(b1-4)GlcNAc
# In short: as §1
# [27] = target: Man(a1-6)Man
# In short: as §1
# [28] = target: Neu5Ac(a2-3)Gal(b1-4)GlcNAc(b1-2)Man(a1-3)[Neu5Ac(a2-6)Gal(b1-4)GlcNAc(b1-2)Man(a1-6)]Man(b1-4)GlcNAc(b1-4)GlcNAc
# In short: as §1
# [29] = target: Neu5Ac(a2-3)Gal(b1-4)GlcNAc(b1-2)[Neu5Ac(a2-3)Gal(b1-4)GlcNAc(b1-4)]Man(a1-3)[GlcNAc(b1-4)][Neu5Ac(a2-3)Gal(b1-4)GlcNAc(b1-2)[Neu5Ac(a2-3)Gal(b1-4)GlcNAc(b1-6)]Man(a1-6)]Man(b1-4)GlcNAc(b1-4)GlcNAc
# In short: as §1
# [30] = target: Neu5Ac(a2-3)Gal(b1-4)GlcNAc(b1-3)Gal(b1-4)GlcNAc(b1-3)Gal(b1-4)GlcNAc
# In short: as §1
# [31] = target: Neu5Ac(a2-3)Gal(b1-4)GlcNAc(b1-3)Gal(b1-4)[Fuc(a1-3)]GlcNAc
# In short: as §1
# [32] = target: Neu5Ac(a2-3)Gal(b1-4)GlcNAc6S
# In short: as §1
# [33] = target: Neu5Ac(a2-3)[GalNAc(b1-4)]Gal(b1-4)GlcNAc(b1-3)GalNAc
# In short: as §1
# [34] = target: Neu5Ac(a2-6)Gal(b1-4)GlcNAc(b1-3)Gal(b1-4)GlcNAc(b1-3)Gal(b1-4)GlcNAc(b1-2)Man(a1-3)[Neu5Ac(a2-6)Gal(b1-4)GlcNAc(b1-3)Gal(b1-4)GlcNAc(b1-3)Gal(b1-4)GlcNAc(b1-2)Man(a1-6)]GalNAc
# In short: as §1
# [35] = target: Neu5Ac(a2-6)Gal(b1-4)GlcNAc(b1-3)Gal(b1-4)GlcNAc(b1-3)[Neu5Ac(a2-6)Gal(b1-4)GlcNAc(b1-3)Gal(b1-4)GlcNAc(b1-6)]GalNAc
# In short: as §1
# [36] = target: Neu5Ac(a2-6)Gal(b1-4)GlcNAc(b1-6)GalNAc
# In short: as §1
# [37] = target: Neu5Ac(a2-6)Gal(b1-4)GlcNAc(b1-6)[Gal(b1-3)GlcNAc(b1-3)]Gal(b1-4)Glc
# In short: as §1
# [38] = target: Neu5Ac(a2-8)Neu5Ac(a2-3)Gal(b1-4)Glc
# In short: as §1
# [39] = target: Neu5Ac(a2-8)Neu5Ac(a2-8)Neu5Ac(a2-3)Gal(b1-4)Glc
# In short: as §1
# [40] = target: Neu5Ac9Ac(a2-3)Gal(b1-4)GlcNAc
# In short: as §1
# [41] = target: Neu5Gc(a2-8)Neu5Gc(a2-3)Gal(b1-4)GlcNAc
# In short: as §1
binder,measurement,setting,value
B1,glycan array binding signal (z-score),[1],2.77
same,glycan array binding signal (z-score),[2],-0.528
same,glycan array binding signal (z-score),[3],1.7
same,glycan array binding signal (z-score),[4],-0.142
same,glycan array binding signal (z-score),[5],0.159
same,glycan array binding signal (z-score),[6],3.09
same,glycan array binding signal (z-score),[7],0.047
same,glycan array binding signal (z-score),[8],3.09
same,glycan array binding signal (z-score),[9],-0.474
same,glycan array binding signal (z-score),[10],2.95
same,glycan array binding signal (z-score),[11],0.177
same,glycan array binding signal (z-score),[12],-0.192
same,glycan array binding signal (z-score),[13],1.5
same,glycan array binding signal (z-score),[14],2.92
same,glycan array binding signal (z-score),[15],0.486
same,glycan array binding signal (z-score),[16],2.06
same,glycan array binding signal (z-score),[17],0.528
same,glycan array binding signal (z-score),[18],4.22
same,glycan array binding signal (z-score),[19],-0.911
same,glycan array binding signal (z-score),[20],2.28
same,glycan array binding signal (z-score),[21],1.49
same,glycan array binding signal (z-score),[22],-0.785
same,glycan array binding signal (z-score),[23],3.07
same,glycan array binding signal (z-score),[24],1.06
same,glycan array binding signal (z-score),[25],-0.336
same,glycan array binding signal (z-score),[26],2.94
same,glycan array binding signal (z-score),[27],-0.159
same,glycan array binding signal (z-score),[28],-1.02
same,glycan array binding signal (z-score),[29],-0.913
same,glycan array binding signal (z-score),[30],-1.05
same,glycan array binding signal (z-score),[31],-0.359
same,glycan array binding signal (z-score),[32],-0.92
same,glycan array binding signal (z-score),[33],0.809
same,glycan array binding signal (z-score),[34],3.91
same,glycan array binding signal (z-score),[35],2.86
same,glycan array binding signal (z-score),[36],3.08
same,glycan array binding signal (z-score),[37],-0.606
same,glycan array binding signal (z-score),[38],-1.15
same,glycan array binding signal (z-score),[39],0.487
same,glycan array binding signal (z-score),[40],0.223
same,glycan array binding signal (z-score),[41],-1.03
